Compounds with a hit are over-represented: about 0.88% of the library has one in this group of screens.
CBFb-RUNX1 inh: qHTS Assay for Compounds Blocking the Interaction Between CBF-beta and RUNX1 for the Treatment of Acute Myeloid Leukemia | Runt-related transcription factor 1 (Homo sapiens) + Core-binding factor subunit beta … | AlphaScreen CBFb-His/RUNX1-biotin binding, biochemical | Potency, µM (titrated, usually from 59.8 µM), inactives show at the top dose activity, negative = inhibition, usual class: inhibitors | 230,000 tested, under 10 active | AID 1477, 2009; also: % of control where 0% means no effect
Target sequence (Q01196 whole entry, looked up): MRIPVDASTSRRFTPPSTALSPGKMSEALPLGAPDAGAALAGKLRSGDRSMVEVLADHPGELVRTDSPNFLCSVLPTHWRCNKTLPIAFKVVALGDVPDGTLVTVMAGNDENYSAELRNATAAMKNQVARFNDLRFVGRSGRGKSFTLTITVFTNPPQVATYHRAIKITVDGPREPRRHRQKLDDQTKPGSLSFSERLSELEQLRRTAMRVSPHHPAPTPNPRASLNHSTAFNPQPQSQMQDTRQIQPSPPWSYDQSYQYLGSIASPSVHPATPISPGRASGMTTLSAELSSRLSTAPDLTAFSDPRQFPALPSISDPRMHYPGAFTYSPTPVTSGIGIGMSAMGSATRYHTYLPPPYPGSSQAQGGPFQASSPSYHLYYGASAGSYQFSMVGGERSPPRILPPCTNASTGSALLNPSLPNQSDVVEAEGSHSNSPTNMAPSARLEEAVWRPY
Target sequence (Q13951 whole entry, looked up): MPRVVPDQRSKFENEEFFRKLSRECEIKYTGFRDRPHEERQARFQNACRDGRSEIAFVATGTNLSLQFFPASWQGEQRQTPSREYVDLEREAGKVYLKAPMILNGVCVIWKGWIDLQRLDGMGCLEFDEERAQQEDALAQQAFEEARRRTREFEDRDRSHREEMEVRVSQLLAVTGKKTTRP
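Bead-based AlphaScreen assay; binding partners His-tagged CBF-beta and biotinylated RUNX1 at 30 nM each. Compound exposure 15 min after a 20-min protein preincubation; bead step 90 min; all steps at room temperature.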
Epigenetic derep: Quantitative High-Throughput Screen for Regulators of Epigenetic Control; murine LDR cells, GFP reporter derepression, 30 h; hit rate 0.2% among 280,000; Potency, µM (highest dose often 53.9 µM), without a hit: at the highest dose GFP activation, hits mostly activators; AID 1865, 2009; also: potency is read from the fitted curve at half-maximal effect; % of control where 0% means no effect; nearly all actives have a fitted effect of over 60% in size
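Murine LDR cells carrying a silenced, genomically integrated CMV-driven GFP reporter were exposed to compound for 30 hours at 37 C. After PBS washes, GFP-positive cells (20–120 um objects) were counted by laser-scanning microplate cytometry.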
IL2 activator: qHTS of IL-2 Activators | IL-2 activation reporter assay, cell-based qHTS; stimulated with anti-CD3/CD4/CD28 beads; in transgenic mouse T cells | activation, % (series mostly up to about 46 µM) | hit rate 0.065% among 360,000 | AID 652025, 2013; in the data active = activation above about 50%; inconclusive = mostly about 30% to 49%; also: 0% is about no effect
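Unstimulated transgenic mouse T cells; 60-min compound exposure; bead-based TCR/CD4/CD28 stimulation; 18 h culture, 37 degrees C; dual fluorescence (EGFP, DsRed) plate cytometry.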
TRHR agonist: qHTS for Small Molecule Agonists and Allosteric Enhancers of Human TRH Receptor: Primary Screen for Agonists | Thyrotropin-releasing hormone receptor (Homo sapiens), P34981 | TRHR cells, calcium flux fluo-8, FDSS agonist mode | activation, % at 2 µM | hit rate 0.18% among 360,000; in the data active = activation above about 30%; also: 0% is about no effect
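TRHR-expressing cells loaded with fluo-8 calcium dye; 23 nL library compound pin-transferred, kinetic FDSS fluorescence (Ex 480/Em 530) recorded about 180 s for agonist-induced calcium release, before a 10 nM TRH EC20 addition for potentiator mode.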
MBNL1-CUG inh: qHTS Assay for Inhibitors of MBNL1-poly(CUG) RNA binding; Muscleblind-like protein 1 (Homo sapiens), Q9NR56; TR-FRET MBNL1-His/biotin-(CUG)12 binding, 665/545 ratio; Potency, µM (doses to about 57.5 µM), inactives show top-dose activity change, negative = inhibition, hits mostly inhibitors; hit rate 0.036% among 280,000; active = well fitted inhibition curve with a large enough effect in the signal ratio, with a control signal flat, not every such curve was filed as active; inconclusive = small, poorly fitted or top-dose-only effect, or effect the other way, or a change in a side signal; inactive = no such curve, though single readings can be large or run the other way; the % refers to the signal ratio; also: potency is read from the fitted curve at half-maximal effect; % is scaled to controls: 0 for no effect and ±100 for the full control effect
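Inhibition of protein-RNA binding appears as loss of TR-FRET between terbium anti-His antibody on MBNL1-His and streptavidin-XL665 on biotin-(CUG)12. Activity is normalized to buffer-only and uninhibited-complex controls.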
TRHR enhancer: qHTS for Small Molecule Agonists and Allosteric Enhancers of Human TRH Receptor: Primary Screen for Enhancers | Thyrotropin-releasing hormone receptor (Homo sapiens), P34981 | TRHR cells, fluo-8 calcium fluorescence, EC20 TRH enhancement | enhancement, % at 2 µM | hit rate 0.66% among 360,000 | AID 493056, 2011; in the data active = enhancement above about 30%; also: 0% is about no effect
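Enhancer read-out: after compound pinning and an initial kinetic agonist-mode read, an EC20 of TRH (10 nM final) was injected and fluo-8 calcium signal (Ex 480/Em 530) followed at 1 s/cycle for 100 cycles in TRHR-expressing cells.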
* marks the source's active call; other numbers are inactive results. Unless noted, calls follow the shape of the dose curve; as a rule, active = well fitted curve in the direction sought with a large enough effect; inconclusive = small, poorly fitted or top-dose-only effect, or another doubt; inactive = no such curve, though single readings can be large; an effect the other way counts as inactive or inconclusive.

What do the screens show for `CCOC(=O)CSc1nc2ccccc2n1CC(=O)NC(C)(C)C`?
CBFb-RUNX1 inh: 2%; Epigenetic derep: 2%; IL2 activator: -2; TRHR agonist: 1; MBNL1-CUG inh: -5%; TRHR enhancer: 30*

What do the screens show for `CC(C)c1ccc(CNC(=O)C(=O)NCCCn2ccnc2)cc1`?
CBFb-RUNX1 inh: -13%; Epigenetic derep: 0%; IL2 activator: 0; TRHR agonist: 0; MBNL1-CUG inh: 6%; TRHR enhancer: 32*

Results for Cc1nccc(-c2cc(-c3ccc(Cl)cc3Cl)no2)n1 ?
CBFb-RUNX1 inh: 6%; Epigenetic derep: 0%; IL2 activator: 1; TRHR agonist: 0; TRHR enhancer: 33*

How did CC(C)C(=O)Nc1nnc(SCc2cc(=O)n3ccccc3n2)s1 do in these assays?
Epigenetic derep: 7%; TRHR agonist: 0; TRHR enhancer: 0

Results for COc1cc(/C=C/C(=O)c2ccc(O)cc2O)ccc1O ?
CBFb-RUNX1 inh: 12%

Results for CCCCNc1nc(C)nc2c1nc(C)n2CCC ?
CBFb-RUNX1 inh: 6%; Epigenetic derep: -1%

What do the screens show for `CC(Sc1cccc[n+]1[O-])C(=O)Nc1cccc([N+](=O)[O-])c1` (stereo unspecified)?
CBFb-RUNX1 inh: 11%; Epigenetic derep: 0%; IL2 activator: 2; TRHR agonist: 0; MBNL1-CUG inh: inconclusive; TRHR enhancer: 11

What do the screens show for `Cc1ccc(C)c(N2CCN(C(=O)c3cccn3-c3nnc(N4CCCCC4)s3)CC2)c1`?
Epigenetic derep: -3%; TRHR agonist: -1; TRHR enhancer: -11

What do the screens show for `CN(CC(=O)Nc1cccc(F)c1)C(=O)c1ccc(-c2cccc(C(F)(F)F)c2)o1`?
IL2 activator: -1; TRHR agonist: 0; TRHR enhancer: 9

What do the screens show for `Cc1ccc(CNC(=O)Cn2cc(C(=O)c3ccc(Cl)cc3)c(=O)c3ccc(C)nc32)cc1`?
Epigenetic derep: 6%; TRHR agonist: 0; TRHR enhancer: 24

What do the screens show for `O=C(Nc1cccc(C(=O)N2CCCCC2)c1)c1nsc2ccccc12`?
Epigenetic derep: -4%; TRHR agonist: 0; TRHR enhancer: 12

What do the screens show for `C=CCN1C(=O)[C@@H]2Cc3c([nH]c4ccccc34)C(c3cc(OC)c(OC)c(OC)c3)N2C1=S` (stereo partly specified)?
IL2 activator: 105*; TRHR agonist: 4; MBNL1-CUG inh: -4%; TRHR enhancer: 6

Results for CCN(CC)c1ccc2c(Cl)c(Br)c(=O)oc2c1 ?
CBFb-RUNX1 inh: inconclusive; Epigenetic derep: 11µM*; IL2 activator: 27; MBNL1-CUG inh: 372%

What do the screens show for `COc1ccc(/C=N/NC(=O)c2cc(-c3ccc(Cl)cc3)n[nH]2)cc1OC`?
Epigenetic derep: -5%

How did Cc1cccc(C)c1NC(=O)COC(=O)c1c2c(nc3ccccc13)/C(=C\c1ccc3c(c1)OCO3)CCC2 do in these assays?
CBFb-RUNX1 inh: 16%; Epigenetic derep: 0%; IL2 activator: -3; TRHR agonist: 0; TRHR enhancer: 6

What do the screens show for `COCC(=O)NNS(=O)(=O)c1ccccc1[N+](=O)[O-]`?
CBFb-RUNX1 inh: 4%; Epigenetic derep: 1%; IL2 activator: 1; TRHR agonist: 0; TRHR enhancer: -4

Results for COc1ccccc1N=Cc1c(C)c(C#N)c2[nH]c3ccccc3n2c1=O ?
CBFb-RUNX1 inh: 3%; Epigenetic derep: -5%; IL2 activator: 126*; TRHR agonist: 1; MBNL1-CUG inh: 5%; TRHR enhancer: 0

How did COc1cccc(-c2cc(C(=O)Nc3cccnc3Cl)no2)c1 do in these assays?
Epigenetic derep: -1%; IL2 activator: -1; TRHR agonist: 1; MBNL1-CUG inh: 14%; TRHR enhancer: -1

How did CC(C)CN1C(=O)/C(=C/c2c(N3CCc4ccccc4C3)nc3ccccn3c2=O)SC1=S do in these assays?
CBFb-RUNX1 inh: 8%; Epigenetic derep: 4.5µM*; TRHR agonist: 6; MBNL1-CUG inh: -3%; TRHR enhancer: -2

Results for Cc1cc(Nc2cc(Cl)ccc2C)n2nc(-c3ccccc3)nc2n1 ?
Epigenetic derep: 25µM*; TRHR agonist: -2; TRHR enhancer: 1

What do the screens show for `Cc1cccc(Oc2nc3c(C)cccn3c(=O)c2/C=C(\C#N)c2nc3ccccc3s2)c1`?
Epigenetic derep: -1%; TRHR agonist: 1; TRHR enhancer: 9

What do the screens show for `CC(C)CC(NC(=O)c1ccc(Cl)cc1)C(=O)O` (stereo unspecified)?
CBFb-RUNX1 inh: 4%; Epigenetic derep: 0%; IL2 activator: 1; TRHR agonist: 0; MBNL1-CUG inh: -1%; TRHR enhancer: 33*

What do the screens show for `Cc1ccccc1CNS(=O)(=O)c1c(C(=O)N2CCCC2)c(C)n(C)c1C`?
IL2 activator: 1; TRHR agonist: 0; MBNL1-CUG inh: 5%; TRHR enhancer: 35*

What do the screens show for `CC(=O)c1ccc(Nc2nc(N3CCOCC3)nc(N3CCOCC3)n2)cc1`?
IL2 activator: 0; TRHR agonist: 0; MBNL1-CUG inh: 1%; TRHR enhancer: 40*

How did COC(=O)c1cc(Nc2cc(C)c3ccc(O)cc3n2)cc(C(=O)OC)c1 do in these assays?
CBFb-RUNX1 inh: 11%; Epigenetic derep: 12%; IL2 activator: 3; TRHR agonist: 1; MBNL1-CUG inh: inconclusive; TRHR enhancer: 32*

Results for CCOc1ccc2cc(-c3nnc(Nc4ccccc4F)s3)c(=O)oc2c1 ?
Epigenetic derep: 3.5µM*; TRHR agonist: 2; TRHR enhancer: 23

How did CCCCSCCCNC(=O)c1cn(CC)c2ccc(S(=O)(=O)N3CCCCCC3)cc2c1=O do in these assays?
Epigenetic derep: 1%; TRHR agonist: 2; TRHR enhancer: -3

High-throughput results: PubChem BioAssay, National Center for Advancing Translational Sciences (NCATS)
